Assay results: PubChem BioAssay (EPA / NIEHS)
Results filed as inconclusive are left out. The source made the active and inactive calls. The calls were made as follows, unless noted: active = hit-call score of the fitted dose curve at least 0.9, where 1 is the maximum; inactive = score below 0.9.

Experiments:
[1] = CCTE_Mundy_HCI_Cortical_NOG_BPCount: CCTE's Neurite Outgrowth Assay in rat cortical cells for Branch Point Count, Mundy Lab (AID 2284237)
Summary of the method: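 Measured 50.33 h after dosing, this morphology endpoint uses rat primary cortical cultures labelled for betaIII-tubulin. Branch points are quantified by high-content imaging, with DMSO as negative control and baseline.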

[2] = CCTE_Mundy_HCI_hNP1_Casp3_7: CCTE's Caspase-Glo 3/7 Assay in human neuroprogenitor cells for Apoptosis, Mundy Lab (AID 2284240)
Summary of the method: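 Apoptosis is scored by activated caspase-3/7 luminescence in WA09-derived neural progenitor cells, measured 26.5 h after chemical dosing. Values represent gain of signal relative to DMSO vehicle.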

[3] = IUF_NPC2c_oligodendrocyte_migration_120hr: Leibniz Research Institute for Environmental Medicine (IUF) 120-hour Neural Progenitor Cell Migration Assay for Oligodendrocyte Migration (NPC2c) (AID 2284297);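 also: O4-positive oligodendrocyte migration distance divided by radial glia migration distance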
Summary of the method: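 Human fetal cortex-derived neural progenitor spheres (0.3 mm) were plated on poly-D-lysine/laminin in N2 differentiation medium and exposed to 7 concentrations for 120 h, with half-medium renewal at day 3. Oligodendrocyte migration distance was normalized to radial glia migration, relative to DMSO.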

[4] = IUF_NPC2a_radial_glia_migration_120hr: Leibniz Research Institute for Environmental Medicine (IUF) 120-hour Neural Progenitor Cell Migration Assay for Radial Glia Migration (NPC2a) (AID 2284298)
Summary of the method: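 Single 0.3 mm primary human fetal-cortex (GW 16-19) NPC spheres were plated on poly-D-lysine/laminin in N2 differentiation medium and exposed from day 0 for 120 h, half-medium refreshed day 3. Migration distance came from Hoechst nuclei-density imaging, relative to DMSO.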

[5] = IUF_NPC2a_radial_glia_migration_72hr: Leibniz Research Institute for Environmental Medicine (IUF) 72-hour Neural Progenitor Cell Migration Assay for Radial Glia Migration (NPC2a) (AID 2284299)
Summary of the method: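 Single 0.3 mm neurospheres were plated per well in N2 differentiation medium and exposed from the start of differentiation. After 72 hours, brightfield images were taken and radial glia migration from the sphere core edge was measured manually in four directions, averaged per well.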

[6] = IUF_NPC2b_neuronal_migration_120hr: Leibniz Research Institute for Environmental Medicine (IUF) 120-hour Neural Progenitor Cell Migration Assay for Neuron Migration (NPC2b) (AID 2284300)
Summary of the method: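 Primary human fetal cortex neural progenitor spheres (0.3 mm) plated on poly-D-lysine/laminin in N2 differentiation medium, exposed 120 h with half-medium refresh at day 3. TUBB3-stained neuron distance from sphere core, normalized to radial glia migration, versus DMSO.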

[7] = IUF_NPC3_neuronal_differentiation_120hr: Leibniz Research Institute for Environmental Medicine (IUF) 120-hour Neuronal Differentiation Assay (NPC3) (AID 2284301)
Summary of the method: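 Value is percent TUBB3-positive neurons among Hoechst-stained nuclei in the migration area, scored by trained CNN after 120 h differentiation. Primary hNPC spheres on poly-D-lysine/laminin, N2 medium, continuous dosing from day 0, half-refeed day 3; DMSO reference.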

[8] = CCTE_Mundy_HCI_hNP1_CellTiter: CCTE's Cell Titer-Glo 2 Assay in human neuroprogenitor cells for Viability, Mundy Lab (AID 2284241; active = hit-call score of the fitted dose curve at least 0.9, where 1 is the maximum)
Summary of the method: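 Human neural progenitor cells (hNP1, WA09-derived) were plated on poly-L-ornithine/laminin and grown 40 to 44 hours at 37 °C, 5% CO2 before chemical addition. Twenty-four hours later, ATP was measured by CellTiter-Glo luminescence; loss of signal versus DMSO indicates reduced viability.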

[9] = CCTE_Mundy_HCI_Cortical_Synap_Neur_Matur_NeuronCount: CCTE's Synaptogenesis and Neurite Maturation Assay in rat cortical cells for Neuron Count, Mundy Lab (AID 2284242; active = hit-call score of the fitted dose curve at least 0.9, where 1 is the maximum)
Summary of the method: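 Cortical cells from rat are plated, treated with AraC at DIV 5, and exposed to test chemicals with a media change at DIV 7. At DIV 12 they are fixed and immunostained (MAP2, synaptophysin), and imaged neuron counts are compared against DMSO controls.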

[10] = CCTE_Mundy_HCI_Cortical_NOG_NeuronCount: CCTE's Neurite Outgrowth Assay in rat cortical cells for Neuron Count, Mundy Lab (AID 2284236; active = hit-call score of the fitted dose curve at least 0.9, where 1 is the maximum;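 also: neurons counted by imaging betaIII-tubulin and Hoechst stained cortical cells; cells exposed to compound for about 48 hours before fixation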)
Summary of the method: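 Read-out: neuron number by high-content imaging of betaIII-tubulin (Alexa Fluor-488) and Hoechst-labelled rat primary cortical cells.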

Structure (SMILES) | outcome [1] | outcome [2] | outcome [3] | outcome [4] | outcome [5] | outcome [6] | outcome [7] | outcome [8] | AC50 [2] | outcome [9] | outcome [10]
C[Si]1(C)O[Si](C)(C)O[Si](C)(C)O[Si](C)(C)O1 | inactive | inactive | inactive | inactive | inactive | inactive | inactive | – | – | – | –
CC(=O)Oc1ccccc1C(=O)O | inactive | inactive | inactive | inactive | inactive | inactive | inactive | inactive | – | – | –
O=c1[nH]cc(F)c(=O)[nH]1 | – | – | – | – | – | – | – | – | 23.8 µM (active) | inactive | –
CCCc1cc(=O)[nH]c(=S)[nH]1 | – | inactive | – | – | – | – | – | – | – | inactive | inactive
OC[C@@H](O)[C@@H](O)[C@H](O)[C@H](O)CO | inactive | inactive | inactive | inactive | inactive | inactive | inactive | – | – | inactive | –
